Experiment [1] relates to PRMT1 (protein arginine N-methyltransferase 1). The experiment is described as follows: PRMT1 binders on small-molecule microarrays, primary screen, biochemical, small-molecule microarray, 635 nm fluorescence (AID 1088).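 Also: binding of Prmt1 protein to compounds spotted on small-molecule microarray slides.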 The settings on record: small-molecule microarray binding, higher = more signal.
Experiment [2] in a line: yeast growth modulation, basal conditions, primary screen, YJM789 clinical isolate, OD600, 24 h (AID 1089).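 Also: growth of clinical yeast isolate S. cerevisiae YJM 789 seeded 1000 cells per well; test concentration not given here.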 The settings on record: S. cerevisiae YJM789 growth, higher = more signal, called active from +8 up or from −8 down.
Experiment [3] in a line: fission yeast growth modulation, primary screen, strain 972, OD600, 24 h, no modulator (AID 1090).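 Also: basal condition with compound alone and no growth modifier present; test concentration not given here.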 The note with it: S. pombe 972 growth, higher = more signal, called active from +8 up or from −8 down.
A short description of experiment [4]: S. cerevisiae growth modulation with rapamycin, primary screen, strain BY4716, OD600, 96 h (AID 1091). Also: test concentration not given here. The settings on record: higher = more signal, called active from +8 up or from −8 down.
Experiment [5] has as its target Torsin-1A-interacting protein 2 (Homo sapiens) (UniProt Q8NFQ8). As to the kind of experiment: LULL1 binders on small-molecule microarray, primary screen, cell lysate, human LULL1 lysate, 635/667 nm fluorescence (AID 1092).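 Also: probe is lysate of COS7 cells overexpressing human LULL1; score merges per-feature 667 nm fluorescence with signal-to-noise.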 The note with it: hLULL1 lysate binding, 635 nm fluorescence, higher = more signal.
The nature of experiment [6]: E. coli growth modulation, two-sided OD650, primary screen, E. coli filamentation project, strain DRC41, 24 h (AID 1093).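 Also: MC1000 strain lacking acrAB efflux and sulA so SOS filamentation is blocked; test concentration not given here.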 The settings on record: OD650, 24 h, higher = more signal, called active from +8 up or from −8 down.
Experiment [7] can be described thus: small-molecule microarray binders of probe aLefty2, primary screen, biochemical, biotinylated probe, 635/667 nm fluorescence (AID 1094).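 Also: score merges spot fluorescence near 667 nm with spot signal-to-noise ratio.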 The note with it: higher = more signal.
Experiment [8] has as its system Noggin (protein binding on small-molecule microarray). The experiment is described as follows: Noggin binders on small-molecule microarray, primary screen, biochemical, 635/667 nm fluorescence (AID 1095).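 Also: score merges 667 nm feature fluorescence with signal to noise over triplicate slides.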 The settings on record: 635 nm fluorescence, higher = more signal.
In experiment [9] the target is Neurogenic locus notch homolog protein 3 (Homo sapiens) (UniProt Q9UM47). As to the kind of experiment: NOTCH3 binders on small-molecule microarray, primary screen, biochemical, 635/667 nm fluorescence (AID 1096). The note with it: NOTCH3 binding, 635 nm fluorescence, higher = more signal.
Neurogenic locus notch homolog protein 3 (Homo sapiens), sequence (Q9UM47 whole entry, looked up): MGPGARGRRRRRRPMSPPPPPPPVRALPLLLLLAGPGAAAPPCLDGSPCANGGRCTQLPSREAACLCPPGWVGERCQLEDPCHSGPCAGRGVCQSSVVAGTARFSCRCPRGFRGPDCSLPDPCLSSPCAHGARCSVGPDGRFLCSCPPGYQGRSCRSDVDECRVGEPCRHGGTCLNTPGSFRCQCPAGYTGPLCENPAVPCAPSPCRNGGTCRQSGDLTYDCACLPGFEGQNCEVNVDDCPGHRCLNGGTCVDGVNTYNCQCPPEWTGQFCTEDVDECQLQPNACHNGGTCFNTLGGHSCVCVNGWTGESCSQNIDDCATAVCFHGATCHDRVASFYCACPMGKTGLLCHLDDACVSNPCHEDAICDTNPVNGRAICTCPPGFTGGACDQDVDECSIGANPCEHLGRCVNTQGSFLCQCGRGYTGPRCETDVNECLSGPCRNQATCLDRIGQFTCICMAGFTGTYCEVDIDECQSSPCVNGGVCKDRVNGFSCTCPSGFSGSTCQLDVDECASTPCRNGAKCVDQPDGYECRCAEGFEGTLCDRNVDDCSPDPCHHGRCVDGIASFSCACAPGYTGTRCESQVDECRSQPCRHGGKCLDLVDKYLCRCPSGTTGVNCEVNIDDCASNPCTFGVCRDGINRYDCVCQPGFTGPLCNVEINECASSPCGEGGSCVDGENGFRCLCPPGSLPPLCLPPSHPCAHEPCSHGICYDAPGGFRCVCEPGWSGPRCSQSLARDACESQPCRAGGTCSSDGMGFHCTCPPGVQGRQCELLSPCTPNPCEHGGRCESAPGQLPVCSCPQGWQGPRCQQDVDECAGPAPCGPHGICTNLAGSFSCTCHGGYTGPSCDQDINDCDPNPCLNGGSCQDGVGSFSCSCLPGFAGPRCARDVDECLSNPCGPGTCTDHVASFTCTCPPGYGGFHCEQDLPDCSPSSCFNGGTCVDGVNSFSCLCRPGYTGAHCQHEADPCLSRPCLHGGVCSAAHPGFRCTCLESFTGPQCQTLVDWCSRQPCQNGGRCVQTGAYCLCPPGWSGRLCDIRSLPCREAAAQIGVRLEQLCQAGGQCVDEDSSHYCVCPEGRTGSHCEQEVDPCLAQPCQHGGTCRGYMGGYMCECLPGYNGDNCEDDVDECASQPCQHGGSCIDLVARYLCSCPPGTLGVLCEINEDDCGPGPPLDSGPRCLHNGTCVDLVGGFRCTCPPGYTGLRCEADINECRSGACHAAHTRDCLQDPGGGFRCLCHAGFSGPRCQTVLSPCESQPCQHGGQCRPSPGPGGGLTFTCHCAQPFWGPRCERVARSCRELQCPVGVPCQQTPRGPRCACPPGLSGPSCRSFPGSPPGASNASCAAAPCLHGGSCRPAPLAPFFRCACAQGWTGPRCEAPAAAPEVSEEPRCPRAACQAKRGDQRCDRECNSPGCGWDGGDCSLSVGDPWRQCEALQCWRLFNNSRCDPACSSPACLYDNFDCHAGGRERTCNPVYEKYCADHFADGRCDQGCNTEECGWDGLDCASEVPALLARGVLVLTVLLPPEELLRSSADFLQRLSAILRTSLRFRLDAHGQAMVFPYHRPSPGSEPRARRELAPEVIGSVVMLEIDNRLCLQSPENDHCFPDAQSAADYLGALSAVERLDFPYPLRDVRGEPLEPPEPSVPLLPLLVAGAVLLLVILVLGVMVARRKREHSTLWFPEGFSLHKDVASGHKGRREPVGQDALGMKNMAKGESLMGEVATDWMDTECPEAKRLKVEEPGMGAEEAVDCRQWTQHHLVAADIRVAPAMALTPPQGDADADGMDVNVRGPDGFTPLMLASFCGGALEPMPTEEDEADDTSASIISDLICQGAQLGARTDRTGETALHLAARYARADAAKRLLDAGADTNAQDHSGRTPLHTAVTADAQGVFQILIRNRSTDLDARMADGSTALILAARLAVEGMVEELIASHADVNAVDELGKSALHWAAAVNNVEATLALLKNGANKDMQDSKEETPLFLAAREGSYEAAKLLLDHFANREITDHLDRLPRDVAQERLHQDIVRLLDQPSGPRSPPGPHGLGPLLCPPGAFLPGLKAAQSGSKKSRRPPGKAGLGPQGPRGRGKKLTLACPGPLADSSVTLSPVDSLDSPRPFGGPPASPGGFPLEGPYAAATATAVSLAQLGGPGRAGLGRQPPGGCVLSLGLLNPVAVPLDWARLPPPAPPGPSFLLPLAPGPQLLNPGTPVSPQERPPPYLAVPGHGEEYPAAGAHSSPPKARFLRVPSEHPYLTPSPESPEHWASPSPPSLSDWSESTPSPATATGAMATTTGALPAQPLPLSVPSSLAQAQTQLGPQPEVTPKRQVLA
A short description of experiment [10]: small-molecule microarray binders of probe aEGFR, primary screen, biochemical, biotinylated probe, 635/667 nm fluorescence (AID 1097).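 Also: probe is a biotinylated anti-EGFR antibody binding compounds printed on slides; score combines fluorescence near 667 nm and signal to noise of each spot.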 The note with it: higher = more signal.
The subject of experiment [11] is Plasmodium falciparum Sir2 (PF13_0152, Sir2A). The experiment is described as follows: pfSir2 binders on small-molecule microarrays, primary screen, biochemical, small-molecule microarray, 635 nm fluorescence (AID 1098).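 Also: score merges spot fluorescence intensity with its signal-to-noise ratio.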 The settings on record: small-molecule microarray binding, fluorescence 635 nm; higher = more signal.
Experiment [12] is described as follows: small-molecule microarray binders of probe aDKK1, primary screen, biochemical, biotinylated probe, 635/667 nm fluorescence (AID 1099).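 Also: score merges 667nm spot fluorescence with signal to noise across triplicate slides; reference of the scale not given here.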 The settings on record: higher = more signal.
A short description of experiment [13]: small-molecule microarray binders of probe aCHRDL2, primary screen, biochemical, biotinylated probe, 635/667 nm fluorescence (AID 1100). The note with it: higher = more signal.
Experiment [14] in a line: splicing luciferase reporter signal modulators, primary screen, spliceosome inhibition project, cell-based, HEK293, splice +/- reporter (AID 1101).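 Also: HEK293 cells carrying a splicing-competent luciferase reporter gene; test concentration not given here.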 The note with it: luminescence, 24 h, higher = more signal, called active from +8 up or from −8 down. Background: Reporter assays use an easily measured gene product as a stand-in for the process of interest.
Experiment [15] concerns the target Fibroblast growth factor 10 (Homo sapiens) (UniProt O15520). As to the kind of experiment: FGF10 binders on small-molecule microarrays, primary screen, biochemical, small-molecule microarray, 635 nm fluorescence (AID 1102). The settings on record: FGF10 binding, fluorescence 635 nm, higher = more signal.
Experiment [16] has as its system glycogen synthase kinase-3 (GSK3A per assay name; protocol says GSK3B). The experiment is described as follows: GSK3 binders on small-molecule microarrays, primary screen, biochemical, small-molecule microarray, 635 nm fluorescence, GSK3A (AID 1103). Also: the record names both GSK3A and GSK3B. The note with it: small-molecule microarray binding, fluorescence 635 nm; higher = more signal.
In experiment [17] the target is Epidermal growth factor receptor (Homo sapiens) (UniProt P00533). The experiment is described as follows: EGFR binders on small-molecule microarrays, primary screen, biochemical, small-molecule microarray, 635 nm fluorescence (AID 1104).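 Also: score merges 667 nm emission intensity with spot signal to noise over triplicate slides.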 The settings on record: EGFR binding, higher = more signal.
Epidermal growth factor receptor (Homo sapiens), sequence (P00533 whole entry, looked up): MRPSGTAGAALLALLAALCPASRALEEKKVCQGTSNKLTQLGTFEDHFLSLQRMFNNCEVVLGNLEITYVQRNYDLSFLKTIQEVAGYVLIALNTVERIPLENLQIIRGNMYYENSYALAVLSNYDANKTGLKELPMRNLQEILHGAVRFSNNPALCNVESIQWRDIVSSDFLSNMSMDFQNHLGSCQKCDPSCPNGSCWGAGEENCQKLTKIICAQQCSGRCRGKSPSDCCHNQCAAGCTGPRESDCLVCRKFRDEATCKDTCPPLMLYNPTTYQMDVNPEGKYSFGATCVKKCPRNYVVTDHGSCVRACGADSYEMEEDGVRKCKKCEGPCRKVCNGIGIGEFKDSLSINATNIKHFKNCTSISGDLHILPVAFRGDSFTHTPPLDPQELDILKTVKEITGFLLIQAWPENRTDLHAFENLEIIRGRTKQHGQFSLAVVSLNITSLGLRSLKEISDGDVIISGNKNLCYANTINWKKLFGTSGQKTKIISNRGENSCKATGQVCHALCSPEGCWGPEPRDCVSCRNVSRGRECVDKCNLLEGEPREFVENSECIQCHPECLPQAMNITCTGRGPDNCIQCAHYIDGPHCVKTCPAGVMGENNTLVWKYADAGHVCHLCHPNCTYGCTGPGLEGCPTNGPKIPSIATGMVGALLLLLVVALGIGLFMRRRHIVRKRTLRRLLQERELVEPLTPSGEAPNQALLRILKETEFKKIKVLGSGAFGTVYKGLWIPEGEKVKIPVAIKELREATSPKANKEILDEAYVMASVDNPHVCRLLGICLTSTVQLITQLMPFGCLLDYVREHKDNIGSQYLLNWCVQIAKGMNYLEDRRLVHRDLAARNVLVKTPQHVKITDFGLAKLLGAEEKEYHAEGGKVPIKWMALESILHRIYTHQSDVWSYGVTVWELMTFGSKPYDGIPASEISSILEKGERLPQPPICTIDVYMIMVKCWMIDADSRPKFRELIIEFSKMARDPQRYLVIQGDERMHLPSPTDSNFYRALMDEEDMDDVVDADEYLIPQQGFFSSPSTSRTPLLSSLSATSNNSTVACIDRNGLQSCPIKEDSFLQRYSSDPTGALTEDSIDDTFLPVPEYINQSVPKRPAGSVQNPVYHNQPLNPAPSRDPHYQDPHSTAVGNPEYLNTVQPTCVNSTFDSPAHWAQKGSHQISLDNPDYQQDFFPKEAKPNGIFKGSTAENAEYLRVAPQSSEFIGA
The target of experiment [18] is Follistatin-related protein 3 (Homo sapiens) (UniProt O95633). As to the kind of experiment: FSTL3 binders on small-molecule microarrays, primary screen, biochemical, small-molecule microarray, 635 nm fluorescence (AID 1105).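 Also: score merges emission near 667 nm and signal to noise per printed spot across three slides.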 The settings on record: FSTL3 binding, higher = more signal.
Follistatin-related protein 3 (Homo sapiens), sequence (O95633 whole entry, looked up): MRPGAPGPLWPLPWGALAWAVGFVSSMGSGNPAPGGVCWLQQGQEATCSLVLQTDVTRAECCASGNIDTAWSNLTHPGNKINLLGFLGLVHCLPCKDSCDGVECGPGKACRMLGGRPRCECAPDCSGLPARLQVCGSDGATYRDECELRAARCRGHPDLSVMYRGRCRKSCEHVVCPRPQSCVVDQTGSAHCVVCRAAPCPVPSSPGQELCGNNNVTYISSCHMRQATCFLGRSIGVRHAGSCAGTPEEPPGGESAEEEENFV
In experiment [19] the target is Dickkopf-related protein 1 (Homo sapiens) (UniProt O94907). As to the kind of experiment: DKK1 binders on small-molecule microarrays, primary screen, biochemical, small-molecule microarray, 635 nm fluorescence scan (AID 1106).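 Also: score merges emission near 667 nm with signal to noise over three replicate slides.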 The note with it: DKK1 binding, higher = more signal.
Dickkopf-related protein 1 (Homo sapiens), sequence (O94907 whole entry, looked up): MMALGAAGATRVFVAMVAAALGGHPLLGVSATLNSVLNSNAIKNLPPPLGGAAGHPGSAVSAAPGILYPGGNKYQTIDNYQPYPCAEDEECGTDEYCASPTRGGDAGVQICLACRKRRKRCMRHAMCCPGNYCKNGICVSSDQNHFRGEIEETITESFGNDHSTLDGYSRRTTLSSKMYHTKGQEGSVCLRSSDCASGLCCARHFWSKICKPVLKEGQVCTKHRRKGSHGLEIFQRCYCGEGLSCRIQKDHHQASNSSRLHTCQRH
Experiment [20] has as its system Inhibin beta A chain (activin A). As to the kind of experiment: INHBA (activin A) binders on microarrays, primary screen, biochemical, small-molecule microarray, 635 nm fluorescence scan (AID 1107).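 Also: mouse activin A protein probed at 4.33 µg/mL on printed slides; score merges bound-protein fluorescence near 667 nm with spot signal-to-noise.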 The settings on record: small-molecule microarray binding, higher = more signal.

Activity calls are given as the source filed them.

Torsin-1A-interacting protein 2 (Homo sapiens), sequence (Q8NFQ8 whole entry, looked up): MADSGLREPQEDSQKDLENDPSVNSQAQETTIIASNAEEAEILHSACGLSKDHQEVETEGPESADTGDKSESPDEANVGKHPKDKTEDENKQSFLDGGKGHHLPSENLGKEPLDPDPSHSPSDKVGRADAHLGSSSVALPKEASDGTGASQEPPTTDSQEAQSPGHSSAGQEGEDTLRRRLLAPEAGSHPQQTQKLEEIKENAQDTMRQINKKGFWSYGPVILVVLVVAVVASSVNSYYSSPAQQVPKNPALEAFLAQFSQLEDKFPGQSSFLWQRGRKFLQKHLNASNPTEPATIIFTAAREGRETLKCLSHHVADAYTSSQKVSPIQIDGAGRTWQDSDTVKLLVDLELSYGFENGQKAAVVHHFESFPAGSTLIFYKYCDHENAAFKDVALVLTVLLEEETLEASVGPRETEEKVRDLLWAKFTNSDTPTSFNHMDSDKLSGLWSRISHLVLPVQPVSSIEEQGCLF
Fibroblast growth factor 10 (Homo sapiens), sequence (O15520 whole entry, looked up): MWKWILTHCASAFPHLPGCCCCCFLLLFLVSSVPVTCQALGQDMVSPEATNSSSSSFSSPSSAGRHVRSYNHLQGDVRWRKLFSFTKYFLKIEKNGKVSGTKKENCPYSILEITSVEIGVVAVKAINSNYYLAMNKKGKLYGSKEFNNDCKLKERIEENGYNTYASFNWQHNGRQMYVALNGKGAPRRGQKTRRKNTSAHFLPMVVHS

As for `CCCCCCc1nc(C2CC2)cc2c1[Si](C(C)C)(C(C)C)OC2`, the composite z-score in experiment [1] is -0.439; in experiment [5], -0.908; in [7], -0.152; in experiment [8], -0.798; in experiment [9], -0.861; in [10], -0.228. Besides, the composite z-score was -0.552 in experiment [11]; -0.226 in experiment [12]; -0.144 in experiment [13]; -0.729 in experiment [15]; -0.461 in experiment [16]; -0.375 in [17]. In addition, the composite z-score in experiment [18] was -0.762; in experiment [19], -0.356; in [20], 0.819. The z-score was 0.01 (inactive) in experiment [2]; -0.183 (inactive) in experiment [3]; 0.0489 (inactive) in experiment [4]; -0.772 (inactive) in experiment [6]; -1.71 (inactive) in experiment [14].

For the compound `COc1cc2c(cc1OC)CN(C(=O)[C@@H]1[C@H]3C(=O)O[C@H](c4ccccc4)[C@H](c4ccccc4)N3[C@H](c3ccc(OCCO)cc3)[C@@]13C(=O)Nc1ccc(C#CC4(O)CCCCCC4)cc13)CC2`, the composite z-score in experiment [1] was 1.54; in [5], 3.19; in experiment [7] it was -0.438; in experiment [8], 1.47; in experiment [9] it was 1.08; in experiment [10] it was -0.244. The composite z-score is 1.21 in experiment [11]; 0.7 in experiment [12]; -0.386 in experiment [13]; 1.47 in experiment [15]; 1.3 in experiment [16]; 0.741 in experiment [17]. Besides, the composite z-score was 1.11 in experiment [18], 0.698 in experiment [19] and 0.282 in experiment [20]. The z-score in experiment [2] was 0.972 (inactive); in experiment [3] it was 0.888 (inactive); in experiment [4] it was 5.25 (inactive); in experiment [6], 2.32 (inactive); in experiment [14], -1.38 (inactive).

On to `O=C1NC(=O)C2C1C=CC(C(O)c1c(F)cccc1Cl)N2Nc1ccc(Cl)cc1Cl` (stereo not given), for which the composite z-score is 0.0621 in experiment [1]; 3.2 in experiment [5]; 0.319 in experiment [7]; -0.836 in [8]; 0.53 in experiment [9]; 0.0069 in experiment [10]. For the same compound, the composite z-score is 1.49 in [11]; 1.4 in [12]; 1.41 in experiment [13]; 0.185 in experiment [15]; 0.249 in experiment [16]; -0.391 in experiment [17]. Besides, the figures for the composite z-score in [18], in experiment [19] and in experiment [20] were 0.0256, -0.367 and 1.29, respectively. In addition, the z-score is -20.9 (active) in [2]; -1.98 (inactive) in experiment [3]; 1.65 (inactive) in experiment [4]; -3.22 (inactive) in experiment [6]; 1.57 (inactive) in experiment [14].

As to `CC(C)OC(=O)C=C1C[C@@H](c2ccc(C(F)(F)F)cc2)O[C@@H](c2ccc(C(F)(F)F)cc2)O1`, the composite z-score in experiment [1] was 1.16; in experiment [5], 2.66; in experiment [7], -0.241; in experiment [8], 0.105; in experiment [9] it was 0.324; in experiment [10], -0.195. The composite z-score in experiment [11] was 1.12; in experiment [12], 0.164; in experiment [13] it was 0.492; in [15], 0.158; in experiment [16], 0.485; in [17], -0.765. The composite z-score was 0.0144 in experiment [18], -0.899 in experiment [19] and -0.522 in [20]. The z-score in [2] was -1.84 (inactive); in experiment [3], -7.12 (inactive); in [4] it was -1.52 (inactive); in [6], 0.374 (inactive); in experiment [14] it was -1.55 (inactive).

As to `COCCCNC(=O)[C@@]1(Cc2ccccc2CN=[N+]=[N-])N=C(c2ccc(OCCCO)cc2)O[C@H]1c1ccccc1`, the composite z-score in experiment [1] is 1.54; in experiment [5], 3.26; in [7] it was 0.0235; in experiment [8] it was 1.13; in [9], 1.12; in [10] it was -0.0267. The composite z-score was 1.06 in [11]; 0.432 in [12]; 0.825 in [13]; 1.31 in experiment [15]; 0.235 in experiment [16]; -0.331 in experiment [17]. The results for the composite z-score in experiment [18], in [19] and in [20] were 0.561, -0.497 and 0.31, respectively. For the same compound, the z-score in experiment [2] was 1.06 (inactive); in experiment [3] it was 1.04 (inactive); in experiment [4] it was 11.6 (active); in experiment [6], 0.261 (inactive); in experiment [14], -0.645 (inactive).
